Test results published in the supplement of paper PMC3334620.
Over roughly 33,000 sequences, “E-score (-0.5 to 0.5)” has its median near -0.053; the highest 2% begin near 0.37. For the sample, the highest values were picked, then their nearest neighbours and some sequences at random.

molecular target: Hap1 (UniProt P0CE41); experiment: PBM E-score (8-mer binding enrichment) (E-score (-0.5 to 0.5)); higher = stronger / more preferred TF binding; conditions: protein concentration: 200 nM; construct: GST-DNA-binding domain
Chain of UniProt P0CE41 (P0CE41 whole entry, the tested form may be a part): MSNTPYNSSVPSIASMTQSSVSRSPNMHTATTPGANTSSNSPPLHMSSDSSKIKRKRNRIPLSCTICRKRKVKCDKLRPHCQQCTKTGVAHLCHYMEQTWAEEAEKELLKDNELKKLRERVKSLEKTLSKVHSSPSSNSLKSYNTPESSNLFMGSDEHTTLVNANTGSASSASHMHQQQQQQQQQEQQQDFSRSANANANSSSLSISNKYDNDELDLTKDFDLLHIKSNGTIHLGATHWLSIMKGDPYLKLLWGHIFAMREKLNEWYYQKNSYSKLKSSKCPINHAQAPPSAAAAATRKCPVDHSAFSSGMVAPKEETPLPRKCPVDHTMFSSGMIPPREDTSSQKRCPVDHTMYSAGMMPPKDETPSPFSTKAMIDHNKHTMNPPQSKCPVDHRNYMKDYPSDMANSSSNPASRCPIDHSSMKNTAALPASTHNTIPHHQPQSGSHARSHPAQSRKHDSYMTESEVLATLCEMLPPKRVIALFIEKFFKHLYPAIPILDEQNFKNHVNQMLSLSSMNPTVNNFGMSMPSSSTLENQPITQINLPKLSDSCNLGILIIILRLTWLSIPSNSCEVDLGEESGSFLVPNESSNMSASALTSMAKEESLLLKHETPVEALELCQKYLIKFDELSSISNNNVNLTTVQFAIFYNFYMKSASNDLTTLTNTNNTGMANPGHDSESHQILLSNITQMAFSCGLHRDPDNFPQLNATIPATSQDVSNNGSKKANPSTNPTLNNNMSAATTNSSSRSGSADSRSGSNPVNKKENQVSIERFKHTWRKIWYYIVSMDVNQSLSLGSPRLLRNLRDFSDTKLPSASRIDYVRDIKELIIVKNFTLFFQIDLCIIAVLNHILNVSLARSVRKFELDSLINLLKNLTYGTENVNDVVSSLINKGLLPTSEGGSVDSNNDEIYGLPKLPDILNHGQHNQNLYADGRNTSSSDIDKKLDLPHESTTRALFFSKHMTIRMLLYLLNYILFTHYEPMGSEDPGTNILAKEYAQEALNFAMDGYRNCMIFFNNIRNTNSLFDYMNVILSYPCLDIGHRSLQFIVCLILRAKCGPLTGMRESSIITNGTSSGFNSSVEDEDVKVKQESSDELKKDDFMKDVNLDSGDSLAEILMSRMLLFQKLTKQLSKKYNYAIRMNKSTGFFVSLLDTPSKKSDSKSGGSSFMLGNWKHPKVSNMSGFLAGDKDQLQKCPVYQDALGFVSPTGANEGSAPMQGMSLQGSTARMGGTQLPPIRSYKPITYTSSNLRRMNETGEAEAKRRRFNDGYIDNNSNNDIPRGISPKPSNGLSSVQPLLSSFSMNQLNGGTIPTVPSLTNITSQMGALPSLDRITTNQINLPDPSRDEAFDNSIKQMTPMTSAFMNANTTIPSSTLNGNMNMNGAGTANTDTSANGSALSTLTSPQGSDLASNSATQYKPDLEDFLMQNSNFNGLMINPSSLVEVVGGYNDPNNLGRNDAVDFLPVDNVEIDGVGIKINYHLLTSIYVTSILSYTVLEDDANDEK
In short: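 Detection of bound protein used fluorescent anti-GST, with scans normalised by masliner. The proteins were GST-tagged yeast transcription factors applied at about 100-200 nM to universal all-10-mer Agilent arrays made double-stranded by primer extension. Each ungapped eight-base word, pooled with its reverse complement, was scored with an E-score from the Universal PBM Analysis Suite.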

Going from CCAACTGA to GGAGAGAC, the “PBM E-score” value rises from -0.324 to 0.101.

First: AACCTCGC
Second: AGTCGTAA
The “PBM E-score” value of the first is lower: -0.0117 for the first, 0.00615 for the second.

First: AAAGAGCC
Second: AGGACCGA
The “PBM E-score” value of the first is lower: -0.12 for the first, 0.311 for the second.

First: GATTTATA
Second: ACGGACCA
The “PBM E-score” value of the first is lower: 0.146 for the first, 0.344 for the second.

Compared with GCGGACCA, CCGGACCA is higher in “PBM E-score” value: 0.31 for the first, 0.372 for the second.

Going from CTTCCCGA to ACTCCCGA, the “PBM E-score” value rises from 0.143 to 0.2.

First: ACTCCCCG
Second: ATTCCCGA
The “PBM E-score” value of the first is lower: 0.283 for the first, 0.395 for the second.

Going from ACTCCCGG to GTTCCCGA, the “PBM E-score” value falls from 0.378 to 0.257.

Compared with ATTCCCGC, ATTCCCGG is higher in “PBM E-score” value: 0.318 for the first, 0.395 for the second.

First: ATTCCCCG
Second: CTAGCGTC
The “PBM E-score” value of the first is higher: 0.286 for the first, -0.0893 for the second.

First: CCTCTTCC
Second: TAGCCTAA
The “PBM E-score” value of the first is higher: -0.0207 for the first, -0.158 for the second.

First: AGGCAAAG
Second: CGAGGAGC
The “PBM E-score” value of the first is lower: -0.246 for the first, 0.0181 for the second.

Going from CGAACCAG to GGATCGAA, the “PBM E-score” value rises from -0.00442 to 0.168.

First: ACATCGGA
Second: AGATCGGA
The “PBM E-score” value of the first is lower: 0.265 for the first, 0.376 for the second.

Going from GGATCGGA to GCGTCGGA, the “PBM E-score” value falls from 0.384 to 0.375.

First: ACGTCGGA
Second: AGATCGGC
The “PBM E-score” value of the first is lower: 0.256 for the first, 0.267 for the second.

First: GCATCGGA
Second: CGATCGGA
The “PBM E-score” value of the first is higher: 0.383 for the first, 0.354 for the second.

First: AGATCGGG
Second: GCATCGGC
The “PBM E-score” value of the first is lower: 0.153 for the first, 0.225 for the second.

Compared with CCGTCGGA, AAACTAGC is lower in “PBM E-score” value: 0.335 for the first, -0.188 for the second.

Going from GCGTTGCA to GAGCGGAA, the “PBM E-score” value rises from 0.0308 to 0.248.

Going from GGCATAAA to AAAGTAAG, the “PBM E-score” value falls from 0.102 to -0.163.

Compared with CTAGAGGA, ATCCGTCA is higher in “PBM E-score” value: -0.241 for the first, 0.212 for the second.

First: GAGGGGAA
Second: CCTGTGGA
The “PBM E-score” value of the first is higher: 0.148 for the first, -0.336 for the second.

Going from GGTTTTAA to AAGTGTGC, the “PBM E-score” value falls from 0.334 to -0.132.

Compared with AGTCGGTA, GATCGAAA is higher in “PBM E-score” value: 0.0714 for the first, 0.121 for the second.

Going from GTTTCGAA to ATTTCGGC, the “PBM E-score” value rises from -0.219 to 0.326.

First: ATTTCGGG
Second: CTTTCGTA
The “PBM E-score” value of the first is higher: 0.29 for the first, -0.158 for the second.

First: CTTTCGGC
Second: ATTTCGGA
The “PBM E-score” value of the first is lower: 0.348 for the first, 0.415 for the second.

Going from GTTTCGTA to CTTTCGGA, the “PBM E-score” value rises from 0.11 to 0.399.

First: GTTTCGGA
Second: CGTGCGAC
The “PBM E-score” value of the first is higher: 0.389 for the first, -0.0831 for the second.

First: ACGCAGAA
Second: AAGCTCAA
The “PBM E-score” value of the first is higher: -0.0372 for the first, -0.167 for the second.

Compared with AAATAACC, CGCGTCAC is lower in “PBM E-score” value: 0.0225 for the first, -0.174 for the second.

Going from CACTGACG to CCCCCAAG, the “PBM E-score” value falls from -0.147 to -0.195.

Compared with CCCTCAAG, CGCCGAGA is higher in “PBM E-score” value: -0.233 for the first, 0.37 for the second.

Compared with CCCCGAGA, AGCCGAGA is lower in “PBM E-score” value: 0.319 for the first, 0.267 for the second.

Going from GGCCGCGA to GGCCGAGA, the “PBM E-score” value rises from 0.0621 to 0.401.

Going from TCCCGAGA to GCCCGAGA, the “PBM E-score” value rises from 0.261 to 0.391.

Compared with CGCCGAGC, CGCCGCGA is lower in “PBM E-score” value: 0.364 for the first, 0.213 for the second.

Going from CTTTCTTA to AGCTTAGA, the “PBM E-score” value rises from -0.125 to -0.00759.

Compared with ACGTACTG, ACGGCCCA is higher in “PBM E-score” value: -0.144 for the first, 0.141 for the second.

First: CGGGCCCA
Second: CCGGCCGG
The “PBM E-score” value of the first is lower: 0.26 for the first, 0.456 for the second.

Compared with ACGGCCAA, ACGGCCGA is higher in “PBM E-score” value: 0.166 for the first, 0.419 for the second.

Compared with AGGGCCTA, CGGGCCCG is higher in “PBM E-score” value: 0.0252 for the first, 0.419 for the second.

First: CGGGCCTA
Second: CCGGCCAG
The “PBM E-score” value of the first is higher: 0.383 for the first, 0.351 for the second.

First: CGGGCCTC
Second: AGGGCCCG
The “PBM E-score” value of the first is higher: 0.192 for the first, 0.106 for the second.

Compared with CCGGCCGC, ATCCACGC is lower in “PBM E-score” value: 0.299 for the first, -0.239 for the second.

First: AGCACTAT
Second: ATTCCCTC
The “PBM E-score” value of the first is lower: -0.257 for the first, -0.083 for the second.

Compared with ACTATCGA, GGATCCAC is higher in “PBM E-score” value: -0.0147 for the first, 0.059 for the second.

Going from ATCTCTTC to AGAGCAGA, the “PBM E-score” value falls from -0.0222 to -0.17.

Going from CAATCTGA to GTACTGTA, the “PBM E-score” value rises from -0.151 to -0.119.

First: ATGGCCGG
Second: CCGGCCGA
The “PBM E-score” value of the first is lower: 0.315 for the first, 0.453 for the second.

First: GCGGCCGA
Second: ACGGCCTG
The “PBM E-score” value of the first is higher: 0.335 for the first, -0.0121 for the second.

Compared with CCGGCCTA, TCGGCCCA is higher in “PBM E-score” value: 0.288 for the first, 0.304 for the second.

Compared with GGGGCCGA, ACGGCCGG is higher in “PBM E-score” value: 0.233 for the first, 0.392 for the second.

Compared with TCGGCCGA, CGGGCCGA is lower in “PBM E-score” value: 0.48 for the first, 0.379 for the second.

Compared with CGGGCCGC, TCGGCCAA is lower in “PBM E-score” value: 0.263 for the first, 0.256 for the second.

Compared with ATGGTGTG, ACCTTACT is higher in “PBM E-score” value: -0.303 for the first, 0.105 for the second.

First: ATGCCCCG
Second: ACGGTAGG
The “PBM E-score” value of the first is higher: 0.282 for the first, -0.0364 for the second.

Compared with TACCCCTA, ACTTCTAC is higher in “PBM E-score” value: -0.146 for the first, -0.119 for the second.

First: CCGGCCCA
Second: CCGGCCCG
The “PBM E-score” value of the first is lower: 0.231 for the first, 0.434 for the second.

First: ACGGCCCG
Second: ACGGCCGT
The “PBM E-score” value of the first is lower: 0.249 for the first, 0.373 for the second.

First: ACGGCCCT
Second: ACGGCCGC
The “PBM E-score” value of the first is lower: -0.0855 for the first, 0.228 for the second.

Going from CCGTCAAA to ACTGAGCG, the “PBM E-score” value falls from 0.114 to -0.284.

First: CATGCCGG
Second: AATGCCGT
The “PBM E-score” value of the first is lower: 0.298 for the first, 0.334 for the second.

Going from AATGCCGC to ATTGCCGC, the “PBM E-score” value falls from 0.295 to 0.0752.

Going from CTTGCCGA to AATGCCGA, the “PBM E-score” value rises from 0.0417 to 0.405.

Going from AATGCCGG to CATGCCGA, the “PBM E-score” value falls from 0.384 to 0.17.

Compared with ATTGCCGA, CGTTGGTC is lower in “PBM E-score” value: 0.375 for the first, -0.0912 for the second.

Compared with ACGGGAAC, GGAAGACC is lower in “PBM E-score” value: 0.101 for the first, 0.0832 for the second.

Going from GCCCACTA to CTCACACC, the “PBM E-score” value falls from -0.137 to -0.15.

Going from CGCGGCAG to GACTGTAC, the “PBM E-score” value falls from 0.1 to -0.171.

Going from GAGCTGCA to CCCCGCTC, the “PBM E-score” value rises from -0.00591 to 0.0426.

Going from ATCGGCAC to CGCGCGAC, the “PBM E-score” value falls from 0.315 to 0.2.

Going from GAATCCGC to AAATCCGA, the “PBM E-score” value rises from 0.179 to 0.457.

Compared with AAATCCAC, GAATCCGA is higher in “PBM E-score” value: 0.0573 for the first, 0.307 for the second.

Going from CAATCCGG to CAATCCCG, the “PBM E-score” value falls from 0.375 to 0.272.

Going from CAATCCGA to AAATCCGC, the “PBM E-score” value rises from 0.241 to 0.387.

First: CAATCCGC
Second: TAATCCGA
The “PBM E-score” value of the first is lower: 0.191 for the first, 0.346 for the second.

Going from AAATCCCA to AAATCCCG, the “PBM E-score” value rises from -0.0185 to 0.379.

Compared with AAATCCGG, AAATCCTT is lower in “PBM E-score” value: 0.475 for the first, 0.0613 for the second.

Compared with AAATCCAG, AAATCCTG is lower in “PBM E-score” value: 0.0422 for the first, -0.118 for the second.

Going from AAATCCCT to AAATCCGT, the “PBM E-score” value rises from -0.166 to 0.396.

First: CCTTTGGA
Second: GGCTGCTA
The “PBM E-score” value of the first is lower: -0.215 for the first, -0.0615 for the second.

First: CTACCGAG
Second: AGACCGAG
The “PBM E-score” value of the first is lower: 0.139 for the first, 0.373 for the second.

Compared with AGACCGAT, CGACCGAG is higher in “PBM E-score” value: 0.35 for the first, 0.371 for the second.

Compared with CGACCGAA, AGACCGAC is lower in “PBM E-score” value: 0.378 for the first, 0.346 for the second.

Compared with CGACCGAC, CCACCGAG is lower in “PBM E-score” value: 0.301 for the first, 0.14 for the second.

Going from AGACCGAA to GCAGCTTA, the “PBM E-score” value falls from 0.281 to -0.171.

First: CCTGAGAA
Second: CCTATCAG
The “PBM E-score” value of the first is lower: -0.253 for the first, -0.147 for the second.

First: GACAGCAA
Second: TGACTCAA
The “PBM E-score” value of the first is higher: -0.221 for the first, -0.251 for the second.

First: CGGCTGTC
Second: GGGCACAA
The “PBM E-score” value of the first is higher: 0.175 for the first, -0.0367 for the second.

For GAGGACGC, the “PBM E-score” value was -0.0224.
